# Measurements from PubChem BioAssay AID1159580 (chemical genetic matrix, 2015).
# The whole screen tested about 5,500 compounds, of which about 2,000 (36%) were called active. About 18% were inconclusive and are not listed. This is one part of the list. A number with no mark means an inactive call. Rule as the data show it: active = normalized growth mostly below about 0.91 (no sharp cut-off); inconclusive = no clear call, values can overlap the other calls; inactive = mostly above about 0.92.
# Experiment: chemical genetic growth profiling, strain panel (AID 1159580);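 also: tested at 20 µM; growth read once vehicle control cultures reached saturation at 30 °C; 1 = growth at the plate median or of vehicle wells; lower values mean less growth of the strain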
# Settings: growth OD
# [1] = S. cerevisiae deletion strains, locus YAL013W, strain DEP1, active compounds read low
# [2] = S. cerevisiae deletion strains, locus YBR229C, strain ROT2, active compounds read low
# [3] = S. cerevisiae deletion strains, locus YCL061C, strain MRC1, active compounds read low
# [4] = S. cerevisiae deletion strains, locus YDL101C, strain DUN1, active compounds read low
# [5] = S. cerevisiae deletion strains, locus YDL134C, strain PPH21, active compounds read low
# [6] = S. cerevisiae deletion strains, locus YDR150W, strain NUM1, active compounds read low
# [7] = S. cerevisiae deletion strains, locus YEL061C, strain CIN8, active compounds read low
# [8] = S. cerevisiae deletion strains, locus YGR078C, strain PAC10, active compounds read low
# [9] = S. cerevisiae deletion strains, locus YHR030C, strain SLT2, active compounds read low
# [10] = S. cerevisiae deletion strains, locus YHR087W, strain rtc3, active compounds read low
# [11] = S. cerevisiae deletion strains, locus YJL187C, strain SWE1, active compounds read low
# [12] = S. cerevisiae deletion strains, locus YJR043C, strain POL32, active compounds read low
# [13] = S. cerevisiae deletion strains, locus YJR075W, strain HOC1, active compounds read low
# [14] = S. cerevisiae deletion strains, locus YKL190W, strain CNB1, active compounds read low
# [15] = S. cerevisiae deletion strains, locus YLR039C, strain RIC1, active compounds read low
# [16] = S. cerevisiae deletion strains, locus YLR058C, strain SHM2 (second series), active compounds read low
# [17] = S. cerevisiae deletion strains, locus YLR085C, strain ARP6, active compounds read low
# [18] = S. cerevisiae deletion strains, locus YLR262C, strain YPT6, active compounds read low
# [19] = S. cerevisiae deletion strains, locus YML094W, strain GIM5, active compounds read low
# [20] = S. cerevisiae deletion strains, locus YMR219W, strain ESC1, active compounds read low
# [21] = S. cerevisiae deletion strains, locus YMR263W, strain SAP30, active compounds read low
# [22] = S. cerevisiae deletion strains, locus YMR307W, strain GAS1, active compounds read low
# [23] = S. cerevisiae deletion strains, locus YNL153C, strain GIM3, active compounds read low
# [24] = S. cerevisiae deletion strains, locus YNL298W, strain CLA4 (second series), active compounds read low
# [25] = S. cerevisiae deletion strains, locus YNL322C, strain KRE1, active compounds read low
# [26] = S. cerevisiae deletion strains, locus YNR030W, strain Alg12, active compounds read low
# [27] = S. cerevisiae deletion strains, locus YOL006C, strain TOP1, active compounds read low
# [28] = S. cerevisiae deletion strains, locus YPL055C, strain LGE1, active compounds read low
# [29] = S. cerevisiae deletion strains, locus YPL241C, strain CIN2, active compounds read low
# [30] = S. cerevisiae deletion strains, locus YPR135W, strain CTF4, active compounds read low
# [31] = S. cerevisiae strains, strain wild type, active compounds read low
compound,measurement,setting,value
N#Cc1ccc(-c2csc(-c3ccc(Oc4ccc(C(F)(F)F)cn4)cc3)n2)cc1,normalized growth,[1],0.98
same,normalized growth,[2],1
same,normalized growth,[3],1.01
same,normalized growth,[4],1.03
same,normalized growth,[5],0.986
same,normalized growth,[6],1.01
same,normalized growth,[7],1.01
same,normalized growth,[8],0.996
same,normalized growth,[9],1.03
same,normalized growth,[10],0.984
same,normalized growth,[11],1
same,normalized growth,[12],1.01
same,normalized growth,[13],1.03
same,normalized growth,[14],1.01
same,normalized growth,[15],0.974
same,normalized growth,[16],1
same,normalized growth,[17],1.14
same,normalized growth,[18],0.974
same,normalized growth,[19],0.99
same,normalized growth,[20],1
same,normalized growth,[21],1.03
same,normalized growth,[22],1.32
same,normalized growth,[23],1.02
same,normalized growth,[24],1
same,normalized growth,[25],0.994
same,normalized growth,[26],1
same,normalized growth,[27],1.05
same,normalized growth,[28],0.998
same,normalized growth,[29],1.33 [resistant] (active)
same,normalized growth,[30],0.88
same,normalized growth,[31],0.99
Cc1ccc(-c2csc(-c3ccc(Oc4ccc(C(F)(F)F)cn4)cc3)n2)c(C)c1,normalized growth,[1],0.995
same,normalized growth,[2],1
same,normalized growth,[3],1.02
same,normalized growth,[4],1.03
same,normalized growth,[5],0.992
same,normalized growth,[6],1.01
same,normalized growth,[7],1
same,normalized growth,[8],1.01
same,normalized growth,"S. cerevisiae deletion strains, locus YGR229C, strain SMI1, active compounds read low",0.996
same,normalized growth,[9],1.06
same,normalized growth,[10],0.995
same,normalized growth,[12],1.01
same,normalized growth,[13],1.03
same,normalized growth,[14],0.993
same,normalized growth,[15],1.03
same,normalized growth,[16],1
same,normalized growth,[17],1.17
same,normalized growth,[18],0.996
same,normalized growth,[19],1
same,normalized growth,[20],0.998
same,normalized growth,[21],1.03
same,normalized growth,[22],1.24
same,normalized growth,[23],1.02
same,normalized growth,[24],1
same,normalized growth,[25],1
same,normalized growth,[26],1
same,normalized growth,[28],1.01
same,normalized growth,[29],1.03
same,normalized growth,[30],0.966
same,normalized growth,[31],0.988
C/C(=N/NC(=S)Nc1ccc(C(C)C)cc1)c1ccco1,normalized growth,[1],0.906 (active)
same,normalized growth,[2],0.859 (active)
same,normalized growth,[3],0.909 (active)
same,normalized growth,[4],0.905
same,normalized growth,[5],0.629 (active)
same,normalized growth,[6],0.805
same,normalized growth,[7],0.433 (active)
same,normalized growth,[8],0.864 (active)
same,normalized growth,[9],0.242 (active)
same,normalized growth,[10],0.817 (active)
same,normalized growth,[11],0.866 (active)
same,normalized growth,[12],0.937
same,normalized growth,[13],0.879 (active)
same,normalized growth,[14],0.583 (active)
same,normalized growth,[15],0.487 (active)
same,normalized growth,[16],0.967
same,normalized growth,[17],0.158 (active)
same,normalized growth,[18],0.617 (active)
same,normalized growth,[19],0.687 (active)
same,normalized growth,[20],0.93 (active)
same,normalized growth,[21],0.892 (active)
same,normalized growth,[22],0.376 (active)
same,normalized growth,[23],0.875 (active)
same,normalized growth,[24],0.437 (active)
same,normalized growth,[25],0.991
same,normalized growth,[26],0.609 (active)
same,normalized growth,[27],0.17 (active)
same,normalized growth,[28],0.847
same,normalized growth,[29],0.516 (active)
same,normalized growth,[30],0.398 (active)
same,normalized growth,[31],0.741 (active)
O/N=C(/c1ccc(Cl)cc1)c1cc2ccccc2o1,normalized growth,"S. cerevisiae deletion strains, locus YAR019C, strain CDC15, active compounds read low",0.936
same,normalized growth,"S. cerevisiae deletion strains, locus YBL105C, strain PKC1, active compounds read low",0.946
same,normalized growth,"S. cerevisiae deletion strains, locus YBR135W, strain CKS1, active compounds read low",0.939
same,normalized growth,"S. cerevisiae deletion strains, locus YBR136W, strain MEC1, active compounds read low",0.945
same,normalized growth,"S. cerevisiae deletion strains, locus YBR160W, strain CDC28, active compounds read low",0.957
same,normalized growth,"S. cerevisiae deletion strains, locus YDL017W, strain CDC7, active compounds read low",0.946
same,normalized growth,"S. cerevisiae deletion strains, locus YDL028C, strain MPS1, active compounds read low",0.948
same,normalized growth,[4],0.964
same,normalized growth,"S. cerevisiae deletion strains, locus YDL108W, strain KIN28, active compounds read low",0.943
same,normalized growth,"S. cerevisiae deletion strains, locus YDL132W, strain cdc53, active compounds read low",0.962
same,normalized growth,"S. cerevisiae deletion strains, locus YDL214C, strain PRR2, active compounds read low",0.887
same,normalized growth,"S. cerevisiae deletion strains, locus YDR052C, strain DBF4, active compounds read low",0.93
same,normalized growth,"S. cerevisiae deletion strains, locus YDR054C, strain cdc34, active compounds read low",0.947
same,normalized growth,"S. cerevisiae deletion strains, locus YDR226W, strain ADK1, active compounds read low",0.916
same,normalized growth,"S. cerevisiae deletion strains, locus YDR477W, strain SNF1, active compounds read low",0.847
same,normalized growth,"S. cerevisiae deletion strains, locus YER123W, strain YCK3, active compounds read low",0.883
same,normalized growth,"S. cerevisiae deletion strains, locus YER133W, strain GLC7, active compounds read low",0.813
same,normalized growth,"S. cerevisiae deletion strains, locus YFL009W, strain cdc4, active compounds read low",0.963
same,normalized growth,"S. cerevisiae deletion strains, locus YFL029C, strain CAK1, active compounds read low",0.94
same,normalized growth,"S. cerevisiae deletion strains, locus YFR003C, strain YPI1, active compounds read low",0.943
same,normalized growth,"S. cerevisiae deletion strains, locus YFR019W, strain FAB1, active compounds read low",0.904
same,normalized growth,"S. cerevisiae deletion strains, locus YFR028C, strain CDC14, active compounds read low",0.956
same,normalized growth,"S. cerevisiae deletion strains, locus YGR040W, strain KSS1, active compounds read low",0.852
same,normalized growth,"S. cerevisiae deletion strains, locus YGR052W, strain FMP48, active compounds read low",0.789
same,normalized growth,"S. cerevisiae deletion strains, locus YGR092W, strain DBF2, active compounds read low",0.748
same,normalized growth,[9],0.526 (active)
same,normalized growth,"S. cerevisiae deletion strains, locus YHR079C, strain IRE1, active compounds read low",0.851
same,normalized growth,"S. cerevisiae deletion strains, locus YHR082C, strain KSP1, active compounds read low",0.877
same,normalized growth,"S. cerevisiae deletion strains, locus YHR205W, strain SCH9, active compounds read low",0.675
same,normalized growth,"S. cerevisiae deletion strains, locus YIL147C, strain SLN1, active compounds read low",0.943
same,normalized growth,"S. cerevisiae deletion strains, locus YJL095W, strain BCK1, active compounds read low",0.403 (active)
same,normalized growth,"S. cerevisiae deletion strains, locus YJL128C, strain PBS2, active compounds read low",0.893
same,normalized growth,"S. cerevisiae deletion strains, locus YJL157C, strain FAR1, active compounds read low",0.872
same,normalized growth,"S. cerevisiae deletion strains, locus YJR016C, strain ILV3, active compounds read low",0.941
same,normalized growth,"S. cerevisiae deletion strains, locus YJR066W, strain TOR1 (second series), active compounds read low",0.848
same,normalized growth,"S. cerevisiae deletion strains, locus YJR066W, strain TOR1, active compounds read low",0.797
same,normalized growth,"S. cerevisiae deletion strains, locus YKL048C, strain ELM1, active compounds read low",0.923
same,normalized growth,"S. cerevisiae deletion strains, locus YKL067W, strain YNK1, active compounds read low",0.893
same,normalized growth,"S. cerevisiae deletion strains, locus YKL101W, strain HSL1, active compounds read low",0.916
same,normalized growth,"S. cerevisiae deletion strains, locus YKL193C, strain SDS22, active compounds read low",0.93
same,normalized growth,"S. cerevisiae deletion strains, locus YKL203C, strain TOR2, active compounds read low",0.622 (active)
same,normalized growth,"S. cerevisiae deletion strains, locus YLR113W, strain HOG1, active compounds read low",0.915
same,normalized growth,"S. cerevisiae deletion strains, locus YLR133W, strain CKI1, active compounds read low",0.863
same,normalized growth,"S. cerevisiae deletion strains, locus YLR403W, strain SFP1, active compounds read low",0.614 (active)
same,normalized growth,"S. cerevisiae deletion strains, locus YML070W, strain DAK1, active compounds read low",0.868
same,normalized growth,"S. cerevisiae deletion strains, locus YMR001C, strain CDC5, active compounds read low",0.936
same,normalized growth,"S. cerevisiae deletion strains, locus YMR205C, strain PFK2 (second series), active compounds read low",0.862
same,normalized growth,"S. cerevisiae deletion strains, locus YMR277W, strain FCP1, active compounds read low",0.933
same,normalized growth,"S. cerevisiae deletion strains, locus YNL006W, strain LST8, active compounds read low",0.945
same,normalized growth,"S. cerevisiae deletion strains, locus YNL020C, strain ARK1, active compounds read low",0.82
same,normalized growth,"S. cerevisiae deletion strains, locus YNL161W, strain CBK1, active compounds read low",0.942
same,normalized growth,"S. cerevisiae deletion strains, locus YNL183C, strain NPR1, active compounds read low",0.784
same,normalized growth,"S. cerevisiae deletion strains, locus YNL207W, strain RIO2, active compounds read low",0.935
same,normalized growth,"S. cerevisiae deletion strains, locus YNL222W, strain SSU72, active compounds read low",0.947
same,normalized growth,"S. cerevisiae deletion strains, locus YNL307C, strain MCK1 (second series), active compounds read low",0.902
same,normalized growth,"S. cerevisiae deletion strains, locus YOL078W, strain AVO1, active compounds read low",0.937
same,normalized growth,"S. cerevisiae deletion strains, locus YOL136C, strain PFK27, active compounds read low",0.865
same,normalized growth,"S. cerevisiae deletion strains, locus YOR061W, strain CKA2, active compounds read low",0.87
same,normalized growth,"S. cerevisiae deletion strains, locus YOR119C, strain RIO1, active compounds read low",0.848
same,normalized growth,"S. cerevisiae deletion strains, locus YOR231W, strain MKK1, active compounds read low",0.964
same,normalized growth,"S. cerevisiae deletion strains, locus YOR329C, strain SCD5, active compounds read low",0.946
same,normalized growth,"S. cerevisiae deletion strains, locus YPL031C, strain PHO85, active compounds read low",0.84
same,normalized growth,"S. cerevisiae deletion strains, locus YPL153C, strain RAD53, active compounds read low",0.841
same,normalized growth,"S. cerevisiae deletion strains, locus YPL204W, strain HRR25, active compounds read low",0.807
same,normalized growth,"S. cerevisiae deletion strains, locus YPL209C, strain IPL1, active compounds read low",0.941
same,normalized growth,"S. cerevisiae deletion strains, locus YPL256C, strain CLN2, active compounds read low",0.917
same,normalized growth,"S. cerevisiae deletion strains, locus YPR025C, strain CCL1, active compounds read low",0.948
same,normalized growth,"S. cerevisiae deletion strains, locus YPR106W, strain ISR1, active compounds read low",0.946
same,normalized growth,"S. cerevisiae deletion strains, locus YPR111W, strain DBF20, active compounds read low",0.951
same,normalized growth,"S. cerevisiae deletion strains, strain NNK1, active compounds read low",0.946
same,normalized growth,"S. cerevisiae deletion strains, strain TSCII, active compounds read low",0.939
